Data on 20 compounds can be found in PubChem BioAssay (EPA / NIEHS).

Records with an inconclusive call do not appear. Active and inactive are the calls of the source. Rule for the calls: active = hit-call score of the fitted dose curve at least 0.9, where 1 is the maximum; inconclusive = response in the unintended direction; inactive = score below 0.9.

The nature of experiment [1]: ACEA_AR_antagonist_AUC_viability: ACEA Biosciences xCELLigence Real-Time Cell Analysis on Androgen Receptor Antagonism for Viability (AID 2283776).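 Note: 22Rv1 human prostate cancer cells growing on impedance electrode plates; area under impedance growth curve at 80 h after dosing as viability; hits lower the growth signal relative to DMSO meaning cytotoxicity.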 The method in brief:
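Impedance read-out (RT-CES): area under growth curve at 80 h post-dose, loss of signal scored vs DMSO baseline. 22Rv1 cells; 8-pt 1:4 series, top 100 uM final, ≤0.5% DMSO; biological duplicate.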

Experiment [2] is described as follows: ACEA_ER_AUC_viability: ACEA Biosciences xCELLigence Real-Time Cell Analysis on Estrogen Receptor Agonism for Viability (AID 2283782).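 Note: hit means loss of impedance signal meaning reduced cell growth or viability.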 The method in brief:
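Viability endpoint: reduced impedance area under the curve relative to DMSO, recorded by real-time electrode sensing over ~80 h of continuous exposure. Duplicate plates of T47D in hormone-depleted medium; eight concentrations, 1:4 dilutions, 100 uM maximum.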

Experiment [3] has as its system frog Estrogen Receptor (ESR1), gene 398734. The experiment is described as follows: ATG_frER1_XSP1: Attagene TRANS-FACTORIAL Multi-Species (XSP1) HepG2 Assay for frog Estrogen Receptor (ESR1) (AID 2283777). The method in brief: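 HepG2 cells transiently transfected with GAL4-UAS reporter units and frog ER–Gal4 chimera were dosed for 24 h with 3 nM 6-alpha-fluorotestosterone present. Reporter mRNA was measured by RT-PCR and capillary electrophoresis; gain of signal fitted versus DMSO.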

The subject of experiment [4] is zebrafish Estrogen Receptor (ESR2A), gene 317734. The experiment is described as follows: ATG_zfER2a_XSP1: Attagene TRANS-FACTORIAL Multi-Species (XSP1) HepG2 Assay for zebrafish Estrogen Receptor (ESR2A) (AID 2283778). On the procedure: ATG_XSP1_multi-species_TRANS is a cell-based, multiplexed assay created by modifying the existing Attagene TRANS-FACTORIAL system to include a panel of nuclear receptors from some or all the following species: human (Homo sapiens), mouse (Mus musculus), frog (Xenopus laevis), zebrafish (Danio rerio), chicken (Gallus gallus), and turtle (Chrysemys picta). The […] format uses HepG2, a human liver cell line, with measurements taken at 24 hours after chemical dosing in a 24-well plate. Xsp1 included 3 nM 6-alpha-fluorotestosterone to partially stimulate the androgen receptor.ATG_zfER2a_XSP1 is one of 29 assay components measured or calculated from the ATG_XSP1_multi-species_TRANS assay. It is designed to make measurements of mRNA induction, a form of inducible reporter, as detected with fluorescence intensity signals by Reverse transcription polymerase chain reaction (RT-PCR) and Capillary electrophoresis technology.The assay endpoint ATG_zfER2a_XSP1 was analyzed in the positive analysis fitting direction relative to DMSO as the negative control and baseline of activity. […] Furthermore, this assay endpoint can be referred to as a primary readout, because this assay has produced multiple assay endpoints where this one serves a reporter gene function. […]

In experiment [5] the target is chicken Estrogen Receptor (ESR1), ESR1 (gene 396099) (UniProt P06212). The experiment is described as follows: ATG_chERa_XSP1: Attagene TRANS-FACTORIAL Multi-Species (XSP1) HepG2 Assay for chicken Estrogen Receptor (ESR1) (AID 2283779). The method in brief: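 Trans-activation of an exogenous chicken ERα–Gal4 chimera read as reporter transcript (RT-PCR, fluorescent labeling, capillary electrophoresis) after 24 h compound exposure of transfected HepG2; medium held 3 nM 6-alpha-fluorotestosterone. Positive-direction fit against DMSO.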

Experiment [6] has as its target Estrogen receptor (Homo sapiens) (UniProt P03372). The experiment is described as follows: ATG_hERa_XSP1: Attagene TRANS-FACTORIAL Multi-Species (XSP1) HepG2 Assay for human Estrogen Receptor (ESR1) (AID 2283780). The method in brief:
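Reporter transcripts from multiplexed GAL4-UAS units driven by NR-Gal4 chimeras in transiently transfected HepG2 were measured by RT-PCR with capillary electrophoresis 24 h post-dose, with 3 nM 6-alpha-fluorotestosterone present; gain-of-signal relative to DMSO.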

In experiment [7] the test system is turtle Estrogen Receptor (ESR1), gene 101933533. The experiment is described as follows: ATG_trERa_XSP1: Attagene TRANS-FACTORIAL Multi-Species (XSP1) HepG2 Assay for turtle Estrogen Receptor (ESR1) (AID 2283781). The method in brief:
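Transactivation measured 24 h post-dose as reporter mRNA (RT-PCR, fluorescent capillary electrophoresis) from an NR-Gal4 turtle ER construct in HepG2. Medium included 3 nM 6-alpha-fluorotestosterone; increase over DMSO fitted.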

In experiment [8] the test system is turtle Androgen Receptor (AR), gene 101947425. The experiment is described as follows: ATG_trAR_XSP1: Attagene TRANS-FACTORIAL Multi-Species (XSP1) HepG2 Assay for turtle Androgen Receptor (AR) (AID 2283786). The method in brief:
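Partial androgen stimulation is provided by 3 nM 6-alpha-fluorotestosterone in a multi-species trans-factorial panel expressing a turtle AR–GAL4 fusion in HepG2. After 24 h, reporter mRNA is measured by RT-PCR and capillary electrophoresis and fitted upward against DMSO.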

The target in experiment [9] is AR (gene 367) (UniProt P10275). The experiment is described as follows: ACEA_AR_agonist_80hr: ACEA Biosciences xCELLigence Real-Time Cell Analysis on Androgen Receptor Agonism for Proliferation (AID 2283783).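 Note: hits increase impedance growth signal above DMSO baseline.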 The method in brief:
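Eight concentrations, 1:4 serial dilution from a 100 uM final top, in biological duplicate. Impedance-based real-time growth of 22Rv1 cells after overnight baseline, recorded hourly and read at 80 hours. Controls: testosterone, MG132, assay media.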

The nature of experiment [10]: STM_H9_NormalizedViability: Cytotoxicity Assessment at 120 hours in the Stemina devTOX quickPredict H9 human embryonic stem cell (hESC)-based Assay (AID 2283784). The method in brief: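 CellTiter-Fluor RFU, background-subtracted, expressed relative to 0.1% DMSO neutral control by plate. Pluripotent H9 cells; treatment with daily re-dosing. Plates carried 1uM methotrexate (positive) and 5 nM methotrexate (negative) references.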

Chain of AR (gene 367) (P10275 whole entry, looked up): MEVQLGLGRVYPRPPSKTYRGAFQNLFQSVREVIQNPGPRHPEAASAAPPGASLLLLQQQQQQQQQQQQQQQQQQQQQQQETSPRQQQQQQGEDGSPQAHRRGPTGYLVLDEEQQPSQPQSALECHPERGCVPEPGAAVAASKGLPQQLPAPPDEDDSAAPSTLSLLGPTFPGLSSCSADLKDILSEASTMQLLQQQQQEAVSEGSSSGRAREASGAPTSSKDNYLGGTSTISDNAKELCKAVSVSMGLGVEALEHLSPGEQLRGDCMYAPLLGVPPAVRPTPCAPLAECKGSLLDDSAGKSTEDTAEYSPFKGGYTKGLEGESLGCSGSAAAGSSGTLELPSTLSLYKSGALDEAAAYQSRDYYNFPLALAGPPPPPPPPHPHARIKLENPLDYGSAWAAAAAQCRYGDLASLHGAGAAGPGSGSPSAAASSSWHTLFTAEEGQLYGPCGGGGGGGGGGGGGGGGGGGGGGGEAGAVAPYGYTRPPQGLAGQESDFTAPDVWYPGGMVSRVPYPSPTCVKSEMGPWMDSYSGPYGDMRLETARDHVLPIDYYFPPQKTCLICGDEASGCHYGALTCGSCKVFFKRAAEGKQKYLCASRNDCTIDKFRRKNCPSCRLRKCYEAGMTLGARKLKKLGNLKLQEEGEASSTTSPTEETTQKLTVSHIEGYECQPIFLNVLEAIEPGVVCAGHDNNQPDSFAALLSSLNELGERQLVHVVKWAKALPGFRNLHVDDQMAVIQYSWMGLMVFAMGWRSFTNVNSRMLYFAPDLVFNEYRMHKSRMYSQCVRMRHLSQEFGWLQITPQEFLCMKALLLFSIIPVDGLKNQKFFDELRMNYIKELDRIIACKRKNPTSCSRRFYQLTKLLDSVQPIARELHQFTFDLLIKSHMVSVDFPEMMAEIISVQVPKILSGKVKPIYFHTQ
Chain of Estrogen receptor (Homo sapiens) (P03372 whole entry, looked up, the tested form may be a part): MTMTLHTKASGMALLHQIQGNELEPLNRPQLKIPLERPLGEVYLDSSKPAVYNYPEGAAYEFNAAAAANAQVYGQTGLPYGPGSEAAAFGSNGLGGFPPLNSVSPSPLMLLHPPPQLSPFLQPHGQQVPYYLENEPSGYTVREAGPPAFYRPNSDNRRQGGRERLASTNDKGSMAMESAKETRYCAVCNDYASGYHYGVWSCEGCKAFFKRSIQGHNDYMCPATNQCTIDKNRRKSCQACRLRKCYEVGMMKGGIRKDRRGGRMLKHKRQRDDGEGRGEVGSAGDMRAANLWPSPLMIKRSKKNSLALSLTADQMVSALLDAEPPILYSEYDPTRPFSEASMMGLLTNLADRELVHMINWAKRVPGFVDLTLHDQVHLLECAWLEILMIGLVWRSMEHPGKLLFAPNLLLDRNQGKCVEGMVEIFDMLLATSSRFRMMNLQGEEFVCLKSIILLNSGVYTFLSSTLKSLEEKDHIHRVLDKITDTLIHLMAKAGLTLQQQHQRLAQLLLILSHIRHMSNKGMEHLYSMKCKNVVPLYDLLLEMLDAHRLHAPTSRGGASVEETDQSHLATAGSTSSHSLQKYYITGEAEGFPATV
Chain of chicken Estrogen Receptor (ESR1), ESR1 (gene 396099) (P06212 whole entry, looked up, the tested form may be a part): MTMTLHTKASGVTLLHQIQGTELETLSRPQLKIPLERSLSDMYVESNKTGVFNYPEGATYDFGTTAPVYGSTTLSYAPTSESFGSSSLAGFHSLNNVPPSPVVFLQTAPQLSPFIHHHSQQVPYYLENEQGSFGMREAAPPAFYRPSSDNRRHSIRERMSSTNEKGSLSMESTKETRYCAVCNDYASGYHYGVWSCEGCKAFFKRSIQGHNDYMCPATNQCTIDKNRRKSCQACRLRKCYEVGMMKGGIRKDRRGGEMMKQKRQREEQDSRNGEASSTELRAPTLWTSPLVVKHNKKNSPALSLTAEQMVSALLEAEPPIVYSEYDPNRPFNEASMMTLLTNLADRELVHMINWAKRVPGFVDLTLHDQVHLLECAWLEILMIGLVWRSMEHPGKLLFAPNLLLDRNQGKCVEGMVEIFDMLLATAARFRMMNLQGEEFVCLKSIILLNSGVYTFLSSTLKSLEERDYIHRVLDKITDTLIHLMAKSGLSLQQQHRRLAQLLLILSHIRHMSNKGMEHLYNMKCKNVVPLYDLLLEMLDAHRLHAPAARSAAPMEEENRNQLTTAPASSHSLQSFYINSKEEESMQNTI

As to `CC(C)=CCC[C@H](C)CCO`, the compound was classed as inactive in [1] and in [2].

Take `c1c[nH]cn1`: the call in [1] and in experiment [2] was inactive. Regarding `Cc1ccc(N/N=c2\c(=O)cc/c(=N/Nc3ccc(S(=O)(=O)O)cc3)c2=O)c(C)c1`, in experiment [1], the concentration at half-maximal activity (AC50) (commonly the concentration giving half of the maximal activity seen) was 8300 nM (active). Also, the compound was called inactive in experiment [2]. `CNC(=S)NN`: the outcome in experiment [1] and in experiment [2] was inactive. As for `OC1CCCCCCCCCCC1`, the compound was called inactive in [1] and in [2].

Consider `CC(C)(C)c1ccc(OC(=O)c2ccccc2O)cc1`, for which the values for the AC50 in experiment [1] and in [2] were 77.7 nM (active) and 66200 nM (active), respectively. With `CC/C=C\C/C=C\C/C=C\CCCCCCCC(=O)O`, the call in [1] and in experiment [2] was inactive. For the compound `COC(=O)c1c(C)cc(O)c(C)c1O`, the AC50 in experiment [1] is 4230 nM (active). The outcome in experiment [2] was inactive.

Turning to `O=c1cc(-c2ccccc2)oc2ccccc12`, the call in experiment [1] was inactive. As for `CC1=CC[C@H]2C[C@@H]1C2(C)C`, the outcome in experiment [1] and in experiment [2] was inactive.

On to `Cc1cc(C)c(C(=O)O)c(C)c1`, for which the compound was called inactive in [1] and in experiment [2]. With `CCCCCc1ccc(Cl)cc1`, the compound was classed as inactive in experiment [1] and in experiment [2]. With `CC=C1CC2C=CC1C2` (centres undefined), the compound was classed as inactive in experiment [1] and in [2]. Consider `Cc1ccc(C(C)c2ccc(C)c(C)c2)cc1C`, for which, in [1], the compound was classed as inactive. For the same compound, the AC50 in experiment [2] is 50000 nM (active). As for `O=C(C=Cc1ccccc1)OCc1ccccc1`, the compound was classed as inactive in experiment [1] and in experiment [2]. Take `O=C(c1ccc(O)cc1)c1ccc(O)cc1O`: the half-maximal activity concentration (AC50) in experiment [3] was 664 nM (active); in experiment [4] it was 426 nM (active); in experiment [5], 1280 nM (active); in [6] it was 1270 nM (active); in experiment [7], 879 nM (active); in experiment [8] it was 2690 nM (active). For the compound `CC(C)c1ccc2c(C(C)C)cc(C(C)C)c(S(=O)(=O)O)c2c1`, the compound was called inactive in [9]. For `CC(CC=O)CCCC(C)(C)O` (centres undefined), in experiment [9], the call was inactive.

With `Nc1ccc(N)c(Cl)c1`, the AC50 in experiment [10] is 18700 nM (active). Same read-out and setting: for `CN(C)c1ccc(N=Nc2ccccc2C(=O)O)cc1` the value was 68100 nM (active).
